Among the test systems are HCT-15 colon; HT29 colon; SNB-75 CNS; SNB-19 CNS; PC-3 prostate; SK-MEL-5 melanoma; UACC-62 melanoma; LOX IMVI melanoma; SK-MEL-28 melanoma; SK-MEL-2 melanoma; EKVX NSCLC; SN12C renal; UO-31 renal; ACHN renal; CAKI-1 renal; A498 renal; CCRF-CEM leukemia; MOLT-4 leukemia; TK-10 renal.
Holding throughout (test): NCI-60 one-dose screen, 48 h (100 = growth as untreated, 0 = no growth, -100 = all killed)
What all share (settings): 10 µM unless noted

About 83,000 compounds went through this panel and 20% of them were active in at least one assay; those are over-represented in the sample as a whole.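 48-hour exposure, single concentration, 96-well plates; percent growth endpoint where 0 means no net growth. Active: below 10.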 A number with no mark means an inactive call. Activity calls are given as the source filed them.

Consider `OC(c1ccccc1)C(NCc1ccccc1)c1ccccc1` (stereo unspecified), for which the growth in the assay with HCT-15 colon is 108%; in the assay with HT29 colon it was 103%; in the assay on SNB-75 CNS, 91%; in the assay with SNB-19 CNS, 87.8%; in the assay on PC-3 prostate, 79.9%; in the assay with SK-MEL-5 melanoma, 108%. Besides, the growth in the assay on UACC-62 melanoma is 90.3%; in the assay with LOX IMVI melanoma, 85.5%; in the assay with SK-MEL-28 melanoma it was 101%; in the assay on SK-MEL-2 melanoma, 120%; in the assay on EKVX NSCLC, 86%; in the assay with SN12C renal, 104%. Besides, the growth is 92% with UO-31 renal; 99.5% in the assay on ACHN renal; 62.8% in the assay with CAKI-1 renal; 87.7% with A498 renal; 97.3% in the assay on CCRF-CEM leukemia; 100% in the assay with MOLT-4 leukemia.
`O=C1/C(=C/c2ccccc2O)C(=S)SN1Cc1ccco1`: the growth was 91.6% in the assay on HCT-15 colon; 87.6% with HT29 colon; 70.2% in the assay on SNB-75 CNS; 111% in the assay with SNB-19 CNS; 93.3% with PC-3 prostate; 95.8% with SK-MEL-5 melanoma. Also, the growth is 94.4% in the assay with UACC-62 melanoma; 34.7% in the assay on LOX IMVI melanoma; 92% in the assay with SK-MEL-28 melanoma; 81.4% in the assay on SK-MEL-2 melanoma; 93.8% in the assay with SN12C renal; 84.4% in the assay on UO-31 renal. Moreover, the growth in the assay on TK-10 renal is 98.8%; in the assay on ACHN renal, 106%; in the assay with CAKI-1 renal, 119%; in the assay with CCRF-CEM leukemia, 70.7%; in the assay with MOLT-4 leukemia, 99%.
`Cc1ccc(C2=Nc3c(ccc4c(C)c(C)c(=O)oc34)OC2)cc1`: the growth was 94.4% in the assay with HCT-15 colon; 102% with HT29 colon; 95.7% with SNB-75 CNS; 101% with SNB-19 CNS; 88.9% in the assay with PC-3 prostate; 101% with SK-MEL-5 melanoma. Further, the growth in the assay on UACC-62 melanoma is 107%; in the assay with LOX IMVI melanoma it was 94.5%; in the assay on SK-MEL-28 melanoma, 110%; with SK-MEL-2 melanoma it was 95.8%; in the assay with SN12C renal it was 98.7%; with UO-31 renal, 82.6%. Moreover, the growth in the assay with TK-10 renal was 108%; with ACHN renal, 99.1%; in the assay on CAKI-1 renal, 92.2%; in the assay on A498 renal it was 110%; with MOLT-4 leukemia, 101%.
As for `COC(=O)[C@H](Cc1cn(C)cn1)NC(=O)[C@H](C)NC(=O)Nc1cc(C(F)(F)F)cc(C(F)(F)F)c1`, the growth with HCT-15 colon was 37.7% [100 µM]; with HT29 colon it was -67.5% [100 µM] (active); with SNB-75 CNS, -78.3% [100 µM] (active); in the assay with SNB-19 CNS, -82.5% [100 µM] (active); in the assay on PC-3 prostate it was -83.7% [100 µM] (active); in the assay with SK-MEL-5 melanoma it was -95.4% [100 µM] (active). In addition, the growth is -93% [100 µM] (active) in the assay with UACC-62 melanoma; -81% [100 µM] (active) in the assay with LOX IMVI melanoma; -94.4% [100 µM] (active) with SK-MEL-28 melanoma; -90.1% [100 µM] (active) in the assay on SK-MEL-2 melanoma; -82.4% [100 µM] (active) in the assay on SN12C renal; -92.7% [100 µM] (active) in the assay with UO-31 renal. Besides, the growth in the assay on TK-10 renal is -96.4% [100 µM] (active); in the assay on ACHN renal, -90% [100 µM] (active); with CAKI-1 renal it was 73.1% [100 µM]; with A498 renal it was -88.4% [100 µM] (active); in the assay with MOLT-4 leukemia, -27.4% [100 µM] (active).
For `N#Cc1c(NC(=O)c2ccco2)[n+]([O-])c2ccccc2[n+]1[O-]`, the growth is 116% in the assay on HCT-15 colon; 109% with HT29 colon; 104% in the assay with SNB-75 CNS; 96.8% with SNB-19 CNS; 130% in the assay with PC-3 prostate; 91% in the assay with SK-MEL-5 melanoma. The growth is 81% in the assay on UACC-62 melanoma; 98.3% in the assay with LOX IMVI melanoma; 104% in the assay on SK-MEL-28 melanoma; 92.9% with SK-MEL-2 melanoma; 98.7% in the assay with EKVX NSCLC; 93.4% in the assay with SN12C renal. For the same molecule, the growth in the assay with TK-10 renal is 133%; in the assay on ACHN renal, 110%; in the assay with CAKI-1 renal, 110%; in the assay on A498 renal, 117%; in the assay on MOLT-4 leukemia, 85.3%.
Regarding `CC(NNC(=S)N1CCCCCC1)c1ccc2ccccc2n1` (stereo unspecified), the growth with HCT-15 colon was 30.8%; in the assay with HT29 colon, 35.9%; with SNB-75 CNS it was 71.4%; with SNB-19 CNS, 44.1%; in the assay with PC-3 prostate, 34.6%; in the assay on SK-MEL-5 melanoma it was 30.9%. The growth in the assay on UACC-62 melanoma is 11.3%; with LOX IMVI melanoma it was 29.6%; in the assay with SK-MEL-28 melanoma it was 54.7%; in the assay on SK-MEL-2 melanoma it was 90.2%; in the assay with SN12C renal, 37.3%; with UO-31 renal it was 9.9% (active). Also, the growth is 41.9% in the assay on TK-10 renal; 16.7% in the assay with ACHN renal; -9.22% (active) with CAKI-1 renal; 71.1% in the assay on A498 renal; 28.3% in the assay with MOLT-4 leukemia.
With `Clc1ccc(C2c3ccccc3-c3nccn32)c(Cl)c1` (stereo unspecified), the growth was 72.1% in the assay on HCT-15 colon; 77.9% in the assay on HT29 colon; 83.1% with SNB-75 CNS; 88.8% with SNB-19 CNS; 64.2% in the assay on PC-3 prostate; 47.3% with SK-MEL-5 melanoma. Further, the growth in the assay with UACC-62 melanoma was 73.2%; with LOX IMVI melanoma, 76.5%; in the assay with SK-MEL-28 melanoma, 112%; in the assay with SK-MEL-2 melanoma, 80.7%; with EKVX NSCLC, 60%; in the assay with SN12C renal, 85.4%. Besides, the growth in the assay on UO-31 renal is 80.1%; in the assay on TK-10 renal it was 81.3%; with ACHN renal it was 89.7%; in the assay with CAKI-1 renal it was -12% (active); in the assay with A498 renal, 90.3%; with MOLT-4 leukemia, 65.6%.
With `COc1ccc(-c2c3c(N)nc(-c4ccncc4)nc3nc3c2c(C)nn3-c2ccccc2)cc1`, the growth in the assay on HCT-15 colon was 57.1%; in the assay with HT29 colon, 23.9%; in the assay with SNB-75 CNS, 80.6%; in the assay on SNB-19 CNS it was 80.7%; in the assay with PC-3 prostate, 61%; with SK-MEL-5 melanoma, 72.6%. For the same molecule, the growth was 64.1% in the assay with UACC-62 melanoma; 41.2% in the assay on LOX IMVI melanoma; 56.2% in the assay on SK-MEL-28 melanoma; 48.1% in the assay with SK-MEL-2 melanoma; 83.7% with SN12C renal; 85.4% in the assay with UO-31 renal. In addition, the growth with TK-10 renal is 47%; in the assay with ACHN renal it was 3.79% (active); in the assay on CAKI-1 renal, 36%; in the assay with A498 renal, 73.2%; in the assay with MOLT-4 leukemia it was 51.2%.
Consider `Cc1ncc(C(=O)Nc2ccc(CN3CCN(C)CC3)c(C(F)(F)F)c2)cc1C#Cc1cncc2ncccc12`, for which the growth was 48.4% in the assay with HCT-15 colon; 32.4% in the assay with HT29 colon; 74.4% in the assay on SNB-75 CNS; 107% with SNB-19 CNS; 90.6% in the assay with PC-3 prostate; 37.5% in the assay on SK-MEL-5 melanoma. Moreover, the growth with UACC-62 melanoma is 40.7%; in the assay with LOX IMVI melanoma, 10.8%; in the assay on SK-MEL-28 melanoma, 16.3%; in the assay on SK-MEL-2 melanoma, 14.5%; with EKVX NSCLC it was 78.3%; in the assay with SN12C renal it was 50.6%. The growth in the assay with UO-31 renal is 1.39% (active); with TK-10 renal, 82.6%; in the assay on ACHN renal it was 26.8%; in the assay with CAKI-1 renal, 50%; in the assay on CCRF-CEM leukemia it was 66.7%; in the assay with MOLT-4 leukemia, 41.6%.
